Screens as filed in PubChem.
Only some compounds are listed: those with a hit (about 3% of all), similar ones and a draw of the others.
SENP8 block-1: SENP8 protease inhibition. purified SENP8, Z-RLRGG-aminoluciferin cleavage, luminescence. AID 2540. inhibition, % at 10 µM. actives 1.2% (n = 330,000); in the data active = inhibition above about 50%
SENP6 inh: SENP6 protease inhibition; AID 2599; actives 1.8% (n = 330,000); inhibition, % at 10 µM; Recombinant SENP6 catalytic domain, aminoluciferin luminescence;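 active = inhibition above about 50% at the single tested dose, limit read from the data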;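 also: plate controls were DMSO wells with enzyme for no effect and DMSO wells lacking enzyme for full effect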
SENP8 block-2: blocks human SENP8 cleavage of Nedd8 substrate; recombinant SENP8, Nedd8 substrate fluorescence; inhibition, % at 20 µM; actives 0.64% (n = 360,000); in the data active = inhibition mostly above about 40%, no sharp cut-off; inactive = mostly below about 27%
C8 TRAIL sens: sensitizes caspase-8 expressing cells to TRAIL | NB7+C8 cells + TRAIL, ATPlite viability luminescence | inhibition (viability loss, TRAIL sensitization), % at 10 µM | actives 1% (n = 360,000) | AID 624354;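 active = compounds causing at least 50% loss of cell viability in the single-dose screen, relative to plate controls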
SENP7 block: SENP7 protease inhibition. Q9BQF6. recombinant SENP7, Z-RLRGG-aminoluciferin luminescence, 40 min. inhibition, % at 5 µM. actives 1.5% (n = 330,000). AID 434973;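 active = inhibition above about 50% at the single test dose, limit read from the data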;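 also: plate controls were DMSO with enzyme for no effect and no enzyme buffer wells for full effect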
Target sequence (Q9BQF6 706-1050 limits assumed): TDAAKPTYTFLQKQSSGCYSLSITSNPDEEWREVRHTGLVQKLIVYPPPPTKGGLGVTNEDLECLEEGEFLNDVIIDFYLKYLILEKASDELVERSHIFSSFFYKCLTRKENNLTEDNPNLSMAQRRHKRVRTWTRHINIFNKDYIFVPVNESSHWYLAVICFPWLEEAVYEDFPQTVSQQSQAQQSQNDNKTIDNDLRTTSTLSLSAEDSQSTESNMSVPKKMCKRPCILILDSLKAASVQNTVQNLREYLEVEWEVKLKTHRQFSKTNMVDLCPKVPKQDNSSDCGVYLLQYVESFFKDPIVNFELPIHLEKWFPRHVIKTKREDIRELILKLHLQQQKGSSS
PPC-1+TRAIL kill: PPC-1 cancer cell killing with TRAIL present. PPC-1 cells + TRAIL, ATPLite viability luminescence. cell killing (% activity), % at 4 µM or 5 µM. actives 0.41% (n = 220,000);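 active = cell killing above 50% in the first pass at 4 µM, then a duplicate retest at 5 µM averaging 50% or more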;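 also: plate controls were cells with TRAIL plus DMSO for no effect and medium-only wells lacking cells for full effect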
SENP8 conf: human SENP8 inhibition, confirmed. shares compounds with SENP7 block. Recombinant SENP8, Z-RLRGG-aminoluciferin luminescence, 60 min. inhibition, % at 12.5 µM. actives 40% (n = 6,200). AID 488912;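 active = mean inhibition across replicates above about 50%, limit read from the data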
SENP6 conf: human SENP6 inhibition, confirmed; inhibition, % at 12.5 µM; actives 58% (n = 6,200); shares compounds with SENP7 block; recombinant SENP6, Z-RLRGG-aminoluciferin luminescence
SENP7 conf: confirmation of human SENP7 protease inhibitors; shares compounds with SENP7 block; recombinant SENP7, Z-RLRGG-aminoluciferin luminescence, 40 min; inhibition, % at 12.5 µM; actives 69% (n = 6,200); AID 488917
Casp3 SENP sel: selectivity test for SENP inhibitors: human caspase-3 inhibition; shares compounds with SENP7 block; purified caspase-3, Z-DEVD-aminoluciferin luminescence, 60 min; inhibition, % at 12.5 µM; actives 60% (n = 6,200);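 active = mean inhibition above about 50%, limit read from the data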;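 also: plate controls were enzyme with DMSO for no effect and wells without caspase-3 for full effect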
Target sequence (P42574 28-227 limits assumed): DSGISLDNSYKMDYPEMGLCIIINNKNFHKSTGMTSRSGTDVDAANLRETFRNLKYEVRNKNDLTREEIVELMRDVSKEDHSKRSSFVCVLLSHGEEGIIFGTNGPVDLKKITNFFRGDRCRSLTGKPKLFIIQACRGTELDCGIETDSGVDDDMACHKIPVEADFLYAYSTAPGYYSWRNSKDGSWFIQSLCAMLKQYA
Luc interf: interferes with luciferase luminescence in SENP counter-screen; shares compounds with SENP7 block; Pre-incubated SENP8/Z-RLRGG-aminoluciferin, luciferase luminescence interference; inhibition, % at 12.5 µM; actives 39% (n = 6,200);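 active = mean inhibition above about 50% when retested at one dose, limit read from the data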;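 also: plate controls were DMSO wells with completed reaction for no effect and substrate without enzyme for full effect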
Active calls of the source: *; i = inactive; . = no result given.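 The calls were made as follows, unless noted: active = mean inhibition above about 50% in the one-dose retest (limit read from the data); inactive = the rest.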

SMILES | SENP8 block-1 | SENP6 inh | SENP8 block-2 | C8 TRAIL sens | SENP7 block | PPC-1+TRAIL kill | SENP8 conf | SENP6 conf | SENP7 conf | Casp3 SENP sel | Luc interf
O=C(Nc1ccc(Br)cc1)Nc1ccccc1Cl | 68* | 81* | 19 | -1 | 94* | 17 | -2 | 68* | 90* | 38 | 3
N/C(=N\OC(=O)c1ccco1)c1cccc([N+](=O)[O-])c1 | 4 | 26 | 12 | -1 | 10 | 9 | . | . | . | . | .
CNC(=O)c1ccc(-c2sc3nc(N4CCOCC4)c4c(c3c2N)CC(C)(C)OC4)o1 | -5 | 10 | i | 6 | 12 | 27 | . | . | . | . | .
CCOc1ccc(NC(=O)c2cccc(NC(C)=O)c2)cc1S(=O)(=O)N1CCCC1 | 6 | -3 | 5 | -6 | -6 | . | . | . | . | . | .
CC(=O)Nc1cc2ccccc2oc1=O | -11 | -24 | -62 | -5 | -2 | -4 | . | . | . | . | .
CN(CC(=O)Nc1ccccc1Br)C(=O)c1ccccc1OCc1ccccc1Cl | . | . | 12 | 6 | . | . | . | . | . | . | .
N#CC(=C1CCCC1)c1nc(-c2ccccc2)cs1 | 65* | 77* | 14 | 44 | 65* | 30 | 5 | 64* | 88* | 54* | 33
CCN1CCN(c2ccc(S(=O)(=O)N3CCCCC3)cc2NC(=O)c2ccccc2)CC1 | -7 | -10 | 7 | 21 | 11 | . | . | . | . | . | .
COc1ccccc1NC(=O)CSc1nnc(CC(=O)Nc2ccccc2F)n1C | -14 | -13 | 14 | 5 | -13 | . | . | . | . | . | .
Clc1ccc(-c2nsc(N3CCOCC3)n2)c(Cl)c1 | 65* | 77* | 11 | 28 | 68* | . | 66* | 64* | 89* | 72* | 49
CN(C(=O)c1ccc(NC(=O)c2ccco2)cc1)c1ccccc1 | 61* | 81* | 5 | 22 | 81* | . | 13 | 69* | 87* | 88* | 72*
COc1cc(/C=C2\SC(=S)N(NC(C)=O)C2=O)ccc1OC(=O)c1ccco1 | 21 | 14 | 22 | 15 | -13 | . | . | . | . | . | .
O/C(=C\c1ccc2ccccc2n1)c1ccc(O)cc1O | 93* | 91* | 28 | 66* | 92* | 48 | 95* | 96* | 102* | 92* | 47
Cc1cn(C2CC(O)C(CO)O2)c(=O)n(Cc2ccccc2)c1=O (stereo unspecified) | . | . | 6 | 14 | . | . | . | . | . | . | .
COc1ccc2c(c1)CC/C(=C/c1ccco1)C2=O | 83* | 91* | -72 | 50 | -5 | 18 | 96* | 97* | 102* | 92* | 94*
Cc1ccc(SCC(=O)NC(=O)c2ccccc2Br)c(C)c1 | -2 | -5 | 8 | -5 | 7 | . | . | . | . | . | .
Cc1[nH]n(-c2ccccc2)c(=O)c1-c1ccc(Cl)cc1 | 3 | 2 | -19 | -10 | 3 | 24 | . | . | . | . | .
COc1cc2sc3cc(NCCCN4CCOCC4)ccc3c(=O)c2cc1OC | 43 | 69* | -463 | 16 | 75* | . | -10 | -4 | -2 | 17 | 29
N#C/C(=C(/O)c1cc2ccccc2o1)c1nc2ccccc2s1 | 95* | -7 | -18 | 3 | 70* | 0 | -2 | 32 | 28 | 18 | 61*
COc1cccc(CNC(=O)c2ccc(NS(=O)(=O)c3ccc4[nH]c(=O)[nH]c4c3)cc2)c1 | 1 | -3 | 11 | -14 | 6 | . | . | . | . | . | .
CC1Cc2cc(/C=C3/SC(=S)NC3=O)ccc2O1 (stereo unspecified) | 67* | 74* | 22 | 23 | 2 | 29 | 11 | 76* | 84* | 47 | 0
Cc1cccc(C(=O)O/N=C2\CCCc3ccccc32)c1 | 65* | 92* | 4 | 16 | 90* | -6 | 43 | 88* | 98* | 78* | 64*
Cc1cccc(NC(=O)Nc2ccc3c(c2)CCC3)c1 | -11 | 34 | 4 | 22 | 62* | . | 3 | -5 | -1 | 18 | -12
Cc1nc2ccccc2c2nc3ccccc3n12 | 0 | 1 | -273 | 15 | 10 | 5 | . | . | . | . | .
CN(c1cccc(Cl)c1)S(=O)(=O)c1cccc(C(=O)NN2CCOCC2)c1 | -3 | 6 | 12 | -6 | 5 | . | . | . | . | . | .
SMILES | SENP8 block-1 | SENP6 inh | SENP8 block-2 | C8 TRAIL sens | SENP7 block | PPC-1+TRAIL kill | SENP8 conf | SENP6 conf | SENP7 conf | Casp3 SENP sel | Luc interf
CC1CCN(S(=O)(=O)c2ccc(NC(=O)c3ccncc3)cc2)CC1 | -1 | -5 | 2 | 5 | 1 | . | . | . | . | . | .
O=C(CCCN1C(=O)S/C(=C/c2ccccc2)C1=S)Nc1ccc(C(=O)O)cc1 | 72* | 66* | 12 | 3 | 45 | . | 11 | 52* | 72* | 46 | 20
COc1cccc(C(=O)Nc2nc3ccccc3s2)c1 | 86* | 90* | -17 | 29 | 91* | . | 90* | 91* | 99* | 83* | 60*
Cc1oc2c(c1C(=O)c1ccccc1)C(=O)C(=O)c1ccccc1-2 | 65* | 83* | 99* | 97* | 42 | 17 | -4 | 72* | 49 | 5 | -1
Cc1cc(NC(=O)c2ccccc2)ncc1NC(=O)c1cccs1 | 72* | 64* | -4 | -4 | -17 | 16 | 76* | 74* | 93* | 90* | 80*
CCCCCCc1cc2cc(C(=O)Nc3cccc(OC)c3)c(=O)oc2cc1O | -11 | -13 | -276 | 29 | -4 | -26 | . | . | . | . | .
C[C@@H](CN1C(=O)C(=O)NC[C@@H]1C)NC(=O)CC12CC3CC(CC(C3)C1)C2 | -21 | -22 | 9 | -2 | 9 | . | . | . | . | . | .
CC(C)CNc1ncnc2c1ncn2[C@H]1CN(Cc2ccc(C(=O)O)cc2)C[C@@H](CO)O1 | . | . | -1 | -15 | . | . | . | . | . | . | .
COc1ccccc1COc1ccc2c(C)c(CC(=O)O)c(=O)oc2c1C | 8 | -22 | -336 | 16 | 5 | . | . | . | . | . | .
COc1ccccc1CCn1c(N)c(C#N)c2nc3ccccc3nc21 | 23 | 51* | -283 | -14 | 25 | 0 | -20 | -6 | -3 | -6 | -3
Cc1nc2ccc(-c3nc4cc(N)ccc4o3)cc2[nH]1 | 54* | 46 | -276 | 60* | 77* | 43 | 2 | 78* | 96* | 90* | 58*
NC(=O)c1ccc(NC(=O)CNC(=O)c2sc3ccccc3c2Cl)cc1 | -7 | -17 | 15 | 17 | 7 | . | . | . | . | . | .
CC(C)CC(=O)Nc1ccc(-c2cn3cccnc3n2)cc1 | 3 | -1 | -273 | 29 | 1 | . | . | . | . | . | .
